Screening data (PubChem)
Shiga inhibitor: inhibitors of Shiga toxin in Vero cells; Vero cells, Shiga toxin protein synthesis inhibition reporter; inhibition, % at 38.7 µM; 290,000 tested, 9.2% active; AID 2315; in the data active = inhibition mostly above about 28%, no sharp cut-off; inactive = mostly below about 43%
Pf growth 96h: P. falciparum growth inhibition at 96 hours. P. falciparum luciferase reporter growth, 96 h. Potency, µM (top dose mostly 28.7 µM), most hits filed as inhibitors. 320,000 tested, 6.9% active. AID 504834
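Plates of compound plus infected erythrocytes (2% hematocrit, 0.05% parasitemia final) incubate 96 hours, 37 C, 5% CO2. Detection reagent added; reduced luminescence from the parasites' luciferase reporter flags inhibition.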
Sm TGR inh: blocks Schistosoma mansoni thioredoxin glutathione reductase. Q962Y6. 360,000 tested, 3% active. purified TGR, DTNB reduction, TNB absorbance 405 nm. Potency, µM (series often up to 114 µM), actives largely listed as inhibitors; also: nearly all actives have a fitted effect of over 60% in size
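Kinetic colorimetric format: TGR-catalysed, NADPH-driven DTNB reduction monitored via TNB absorbance. Enzyme dispensed at 20 nM; compound exposure 15 min at room temperature before reaction start.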
CHX counter: affects cycloheximide protein synthesis inhibition readout, counter-screen; cell reporter, cycloheximide protein synthesis inhibition counterscreen; max response, %; 300,000 tested, 12% active; in the data active = max response mostly above about 13%, no sharp cut-off; inactive = mostly below about 14%; also: read at 38.3 µM for the half of the compounds with a filed dose
NS1 function inh: inhibitors of influenza NS1 protein function. Potency, µM (series often up to 46.1 µM). 270,000 tested, 0.4% active; calls by dose curve; also: actives are rising curves; nearly all actives have a fitted effect of over 50% in size
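Compounds were scored for reversing the slow growth caused by influenza A NS1 in S. cerevisiae, measured by optical density at 600 nm. Assay medium contained 2% galactose at pH 6.0; NS1-free yeast of the same strain were the positive control.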
Pf growth 48h: inhibits P. falciparum growth in the first generation, 48 h; Potency, µM (titrated, usually from 28.7 µM), most hits filed as inhibitors; 310,000 tested, 5.9% active; P. falciparum luciferase growth in erythrocytes, 48 h
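Luminescence readout; reporter = integrated firefly luciferase in P. falciparum. RBC culture at 2% hematocrit, 0.1% parasitemia final, 37 C/5% CO2; decreased signal taken as growth inhibition.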
A number is an active result; n = inactive; u = inconclusive; x = no result shown; [ ] = another dose, or the depositor's remark. Sampled rows, rich in hits. Any-hit rate of the full collection: about 21%. Unless noted, calls follow the shape of the dose curve; as a rule, active = well fitted curve in the direction sought with a large enough effect; inconclusive = small, poorly fitted or top-dose-only effect, or another doubt; inactive = no such curve, though single readings can be large; an effect the other way counts as inactive or inconclusive.

SMILES | Shiga inhibitor | Pf growth 96h | Sm TGR inh | CHX counter | NS1 function inh | Pf growth 48h
COC(=O)C(C)Oc1ccc(-c2nccc(-c3cccs3)n2)cc1 (stereo unspecified) | 51 | n | n | 27 | n | n
CCCC(C)NC(=O)/C=C/c1cccc([N+](=O)[O-])c1 (stereo unspecified) | n | n | n | 11 | n | u
O=C(NCCc1ccc(Cl)cc1)c1ccc(CSCc2ccc(Cl)cc2)o1 | x | x | n | x | x | x
CN1C(=O)/C(=C/c2cc(N=Nc3ccccc3)ccc2O)SC1=S | n | u | n | n | n | u
N#CC1=C(N)NC(SCC(=O)c2ccc(Cl)cc2)=C(C#N)C12CCCC2 | n | x | n | n | n | u
CS(=O)(=O)Cc1ccc(C(=O)Nc2cccc(-c3nc4ccccc4[nH]3)c2)cc1 | n | 8.28µM | n | n | n | n
Nc1cccc(-c2nc3ccc(N)cc3s2)c1 | n | n | n | 21 | n | n
O=C(NCCCN1CCC(Cc2ccccc2)CC1)C1CCN(S(=O)(=O)N2CCOCC2)CC1 | n | x | n | n | n | n
Cc1ccccc1-n1nnnc1SCc1csc(-c2ccccc2)n1 | n | 9.28µM | n[11.4 µM] | n | n | x
CCCCOc1ccc(N=Nc2ccc(N)nc2N)cn1 | n | n | n | 18 | n | n
CCNC(=O)c1ccc(C2SCC(=O)N2Cc2ccco2)cc1 (stereo unspecified) | n | u | u | n | n | u
COc1ccc(-n2c(C)cc(/C=C3\C(=N)N4N=C(CC(=O)N5CCOCC5)SC4=NC3=O)c2C)cc1 | n | 13µM | n | n | u | 13µM
CC1(C)C2CCC1(CS(=O)(=O)N1CCCc3ccccc31)C(=O)C2 (stereo unspecified) | n | n | n | 18.1 | n | n
CN(Cc1ccc(C(C)(C)C)cc1)C(=O)C1CSC2(C)CCC(=O)N12 (stereo unspecified) | x | u | n | x | x | u
O=C(Nc1c(C(=O)N2CCCCC2)cnn1-c1ccccc1)c1ccccc1F | n | u | n | n | n | n
CCc1cc(C(=O)N2CCc3c([nH]c4ccccc34)C2c2ccc(OC)cc2F)no1 (stereo unspecified) | n | u | n | n | n | n
Cc1ccc(-c2c[nH]c(=S)n2-c2ccccc2)cc1 | n | n | n | n | x | u
COc1cccc(NC(=O)c2ccc(CNS(=O)(=O)c3ccc4c(c3)C(C)(C)C(=O)N4C)cc2)c1 | x | x | n | x | x | x
COc1cccc(C(=O)N2CCCN(C)CC2)c1OC | n | u | n | n | n | n
Cc1ccc2cc(/C=C/C(=O)c3ccco3)c(Cl)nc2c1 | 117 | n | 8.9µM | 83 | n | u
Cc1ccc(C(=O)N2CCN(c3ccc([N+](=O)[O-])c(NCc4ccco4)c3)CC2)cc1 | n | 4.65µM | n | n | n | u
CN(C)/C=C1/C=C(C=O)OC1=O | n | n | n | n | n | n
Cc1nnc(Oc2ccccc2F)c2ccccc12 | 106 | n | n | 33 | n | n
CC(=O)Nc1nc(SCc2ccc(Cl)cc2Cl)n[nH]1 | n | u | n | n | n | n
Oc1ccc(-c2nccc(-c3cccs3)n2)cc1 | 133 | n | n | 58 | n | n
SMILES | Shiga inhibitor | Pf growth 96h | Sm TGR inh | CHX counter | NS1 function inh | Pf growth 48h
COCCC(=O)N1CCc2c([nH]c3ccccc23)C1C(C)(C)C (stereo unspecified) | n | u | n | n | n | u
O=C(COC(=O)c1ccc(OC(F)F)cc1)NCCCN1CCCC1=O | n | n | n | n | n | n
O=C(O)COCC(=O)Nc1ccc(-n2nc(C(F)(F)F)cc2-c2cccs2)cc1 | n | n | n | n | n | n
Cc1cc(C)c(S(=O)(=O)NCCS(=O)(=O)N2CCN(c3ccccc3)CC2)c(C)c1 | x | x | n | x | x | x
C=C(C)CNC(=S)N/N=C(\C)c1cccc(NC(C)=O)c1 | n | u | n | n | x | n
[O-]/C(=C(\C(=S)Nc1ccccc1F)[n+]1ccccc1)c1ccc(OC(F)F)cc1 | n | n | n | n | n | n
Cc1cccc(NC(=S)NCCC(C)C)c1 | n | 12µM | n | 20 | n | u
CNNC(=S)NCCC1=CCCCC1 | n | n | n | 16 | n | n
COc1ccc(C(CC(=O)N2CCCC2)c2c(OC)cc(OC)c3c(-c4ccccc4)cc(=O)oc23)cc1 (stereo unspecified) | n | u | n | n | n | 9.3µM
CCOC(=O)C1CCCN(C(=O)c2cccc(S(=O)(=O)N3CCCC3)c2)C1 (stereo unspecified) | x | u | n | x | x | u
Cn1c(N)c(C(=O)c2cc(-c3ccncc3)nc3ccccc23)c(=O)n(C)c1=O | n | u | n | n | x | n
CC(C)N(Cc1ccccc1)C(=O)Cn1ncc2c3ccccc3n(Cc3ccccc3)c2c1=O | x | x | n | x | x | x
Cc1cc(S(=O)(=O)n2ccnc2)c(Cl)cc1Cl | n | n | n | n | n | n
CCc1ccc(OCC(=O)N2CCN(c3ccccc3F)CC2)cc1 | n | 6.57µM | n | n | x | n
Clc1ccc(Cc2nc(-c3cccnc3)no2)cc1 | n | n | n | 17 | n | n
CCC(=O)N1CCc2cc(S(=O)(=O)NCCC(=O)Nc3ccc(C)cc3C)ccc21 | x | x | n | x | x | x
CN1CCN(C(=O)CNc2ccc(C(F)(F)F)cc2[N+](=O)[O-])CC1 | n | u | n | n | x | n
CCc1nc2ccccc2c(C(=O)OCC(=O)N2CC(C)OC(C)C2)c1C (stereo unspecified) | x | u | n | x | x | n
C/C(=N\Nc1ccc(S(=O)(=O)Nc2ccccc2)cc1[N+](=O)[O-])c1ccncc1 | n | u | x | n | n | 10.4µM
Cc1ccc(NCC(=O)Nc2cccc(S(=O)(=O)N(C)C)c2)c(Cl)c1 | n | u | n | n | n | u
O=C(Nc1c(C(=O)Nc2ccc(F)cc2)oc2ccccc12)c1cc2ccccc2o1 | x | x | n | x | x | x
CCC(=O)Nc1ccc(NC(=O)c2ccc3c(c2)OCO3)cc1 | n | x | n | n | n | x
Cc1nc(-c2ccc(S(=O)(=O)Nc3cccc(Cl)c3)cc2)co1 | n | u | n | n | n | n
CC(C)c1nc2oc3c(N(C)CCO)ncnc3c2c2c1CCC2 | n | 0.83µM | n | n | n | u
Cc1sc2ncnc(NCC(O)c3ccccc3)c2c1C (stereo unspecified) | 82 | n | n | 23 | n | n
SMILES | Shiga inhibitor | Pf growth 96h | Sm TGR inh | CHX counter | NS1 function inh | Pf growth 48h
CCCOC(=O)NC(CC)COC(=O)Nc1cccc(C)c1C (stereo unspecified) | n | 9.3µM | n | n | n | n
Cc1ccc(-n2cc(C(=O)Oc3ccc(F)cc3)c3ccccc3c2=O)cc1 | x | x | 35µM | x | x | x
Cc1ccc(Nc2nc3ccccc3c(=O)s2)cc1C | n | n | n | n | u | n
N#CC1=C(N)N=C(SCc2cccc3ccccc23)C(C(N)=O)C12CCCCC2 (stereo unspecified) | n | 12µM | n | n | n | x
CCOC(=O)c1ccc(NC(=S)N2CCSC2c2ccc(Br)cc2)cc1 (stereo unspecified) | n | n | n | 13.3 | n | n
Cc1cccc(NC(=O)c2ccc(N3CCCCC3)c([N+](=O)[O-])c2)n1 | 69 | n | n | 46 | n | n
